This is an account of results in PubChem BioAssay (NCI).

Common to all, as to experiment: NCI-60 one-dose screen, 48 h (100 = growth as untreated, 0 = no growth, -100 = all killed)
The subject of test [1] is DU-145 prostate.
Test [2] relates to K-562 leukemia.
The test system of test [3] is MALME-3M melanoma.
Test [4] concerns MDA-MB-231 breast.
Test [5] has as its system RXF 393 renal.
In test [6] the test system is SF-268 CNS.
Test [7] relates to SF-295 CNS.
For test [8], the system named is SF-539 CNS.
For test [9], the system named is UACC-257 melanoma. To be noted: 10 µM unless noted.

SMILES strings stand for the structures. Values joined by “and” are separate entries in the source; they are usually repeats but may differ in a detail not shown here. Equal values may be shown once. Compounds without any hit were thinned out: in the full panel of roughly 83,000, 20% have a hit.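 Testing used 96-well plates and a 48-hour single-concentration exposure. Example: -40 means 40% of the starting cells died.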 Active and inactive are the calls of the source. How the source made its calls: active means growth percent below 10; inactive means the rest.

Consider `CCN(CC)CC(C)(C)C(=O)/C=C/c1ccc(Cl)c(Cl)c1`, for which the growth in test [1] (10 µM unless noted) was -61.6% (active); in test [2] (10 µM unless noted), 1.04% (active); in test [3] (10 µM unless noted), -52.7% (active); in [4] (10 µM unless noted), -48.8% (active); in test [5] (10 µM unless noted) it was -81.9% (active); in test [6] (10 µM unless noted), -0.0402% (active). In addition, the values for the growth in [7] (10 µM unless noted), in test [8] (10 µM unless noted) and in test [9] were 48.1% (inactive), -50.4% (active) and -5.04% (active), respectively.
With `O[C@H]1[C@H]2c3cc4c(cc3CN3CCC(=C[C@@H]1O)[C@H]23)OCO4`, the growth in test [1] (10 µM unless noted) is 9.62% (active); in test [2] (10 µM unless noted), 21.4% (inactive); in [3] (10 µM unless noted), 41.9% (inactive); in test [4] (10 µM unless noted), 39.6% (inactive); in test [5] (10 µM unless noted) it was 19% (inactive); in test [6] (10 µM unless noted), 24.4% (inactive). Also, the growth in [7] (10 µM unless noted) was 34% (inactive); in test [8] (10 µM unless noted) it was 14% (inactive); in test [9], 45.7% (inactive).
Consider `O=C1c2ccccc2C(=O)c2sc(Nc3ccc(Cl)cc3)nc21`, for which the growth was -78.3% (active) in test [1] (10 µM unless noted); 4.83% (active) in test [2] (10 µM unless noted); -79.6% (active) in test [3] (10 µM unless noted); 6.43% (active) in test [4] (10 µM unless noted); 17% (inactive) in [5] (10 µM unless noted); 42% (inactive) in [6] (10 µM unless noted). Besides, the growth in test [7] (10 µM unless noted) is 98.4% (inactive); in test [8] (10 µM unless noted) it was 2.24% (active); in test [9] it was -16% (active).
Take `CCCCCCCCCCCCCCCCOP(=O)([O-])OCC[N+](C)(C)C`: the growth in test [1] (10 µM unless noted) was 82.2% (inactive); in test [2] (10 µM unless noted) it was 64.6% (inactive); in [3] (10 µM unless noted), 74.1% (inactive); in test [4] (10 µM unless noted), 36.8% (inactive); in test [5] (10 µM unless noted), -32.1% (active); in test [6] (10 µM unless noted) it was 32.5% (inactive). The growth in test [7] (10 µM unless noted) is 28% (inactive); in test [8] (10 µM unless noted) it was 55.9% (inactive); in [9], 76.7% (inactive).
As for `COc1cc(NS(C)(=O)=O)ccc1Nc1c2ccccc2nc2ccccc12`, the growth in test [1] (10 µM unless noted) is -34.4% [2.5 µM] (active); in test [2] (2.5 µM), 29.2% (inactive); in [2] (10 µM) it was 0.97% (active) and 16.8% (inactive) and 23.4% (inactive); in [3] (2.5 µM) it was 43.4% (inactive); in [3] (10 µM), -25.4% (active) and 20.4% (inactive) and 25.4% (inactive); in test [4] (10 µM unless noted), 98.2% [2.5 µM] (inactive). The growth was 6.88% [2.5 µM] (active) in test [5] (10 µM unless noted); 35.1% (inactive) in test [6] (2.5 µM); 25.1% (inactive) [middle of 4 runs] in test [6] (10 µM); 3.7% [2.5 µM] (active) in test [7] (10 µM unless noted); -34.3% [2.5 µM] (active) in [8] (10 µM unless noted); 5.31% [2.5 µM] (active) in [9].
In the case of `O=C(Nc1cccc(Br)c1)Oc1cccc2cccnc12`, the growth is 115% (inactive) in test [1] (10 µM); 35.6% (inactive) in test [1] (100 µM); 109% (inactive) in test [2] (10 µM); 12.6% (inactive) in test [2] (100 µM); 114% (inactive) in test [3] (10 µM); 7.15% (active) in test [3] (100 µM). For the same compound, the growth was 98.4% (inactive) in [4] (10 µM); 15.1% (inactive) in test [4] (100 µM); 106% (inactive) in test [5] (10 µM); 55.6% (inactive) in test [5] (100 µM); 107% (inactive) in test [6] (10 µM); 20.9% (inactive) in [6] (100 µM). Also, the growth is 97.4% (inactive) in test [7] (10 µM); 9.21% (active) in test [7] (100 µM); 97.1% (inactive) in test [8] (10 µM); 9.58% (active) in [8] (100 µM); 7.41% [100 µM] (active) in test [9].
`O=C(/C=C/c1cccc(Cl)c1)c1ccccc1`: the growth in [1] (10 µM unless noted) was 101% (inactive) and 87.6% (inactive); in [2] (10 µM unless noted), 28.7% (inactive) and 46.5% (inactive); in [3] (10 µM unless noted), 104% (inactive); in [4] (10 µM unless noted), 105% (inactive) and 89.2% (inactive); in test [5] (10 µM unless noted), 85.4% (inactive); in [6] (10 µM unless noted) it was 99.9% (inactive) and 98.4% (inactive). For the same compound, the growth was 93.9% (inactive) and 95.8% (inactive) in [7] (10 µM unless noted); 105% (inactive) and 97.9% (inactive) in [8] (10 µM unless noted); 100% (inactive) and 94.4% (inactive) in test [9].
For `NC(=S)N/N=C/c1ccc(Cl)s1`, the growth was 106% (inactive) in test [1] (10 µM unless noted); 99.5% (inactive) in test [2] (10 µM unless noted); 104% (inactive) in [3] (10 µM unless noted); 110% (inactive) in test [4] (10 µM unless noted); 99.9% (inactive) in test [5] (10 µM unless noted); 102% (inactive) in test [6] (10 µM unless noted). In addition, the results for the growth in test [7] (10 µM unless noted), in test [8] (10 µM unless noted) and in test [9] were 103% (inactive), 100% (inactive) and 104% (inactive), respectively.
`CCCCCCCCCCCCCCCCN(CC)CC`: the growth in test [1] (10 µM unless noted) is -48.4% (active); in test [2] (10 µM unless noted), -73.5% (active); in [3] (10 µM unless noted) it was -90.3% (active); in [4] (10 µM unless noted), -86.9% (active); in test [5] (10 µM unless noted), -86.2% (active); in test [6] (10 µM unless noted), -34.8% (active). For the same compound, the results for the growth in test [7] (10 µM unless noted), in test [8] (10 µM unless noted) and in [9] were -92.9% (active), -98.2% (active) and -51.9% (active), respectively.
`CC(C)(C)CC(C)(C)c1ccc(OCCSC(=N)N)cc1`: the growth was 72.4% (inactive) in test [1] (10 µM unless noted); 0.322% (active) in test [2] (10 µM unless noted); -0.257% (active) in test [3] (10 µM unless noted); -7.07% (active) in [4] (10 µM unless noted); 60.8% (inactive) in [5] (10 µM unless noted); 55% (inactive) in test [6] (10 µM unless noted). Further, the growth in test [7] (10 µM unless noted) was -34.7% (active); in test [8] (10 µM unless noted), -6.57% (active); in test [9] it was 76.7% (inactive).
For the compound `Oc1ccc(/C=N/NC(=S)Nc2ccccc2)nc1`, the growth in test [1] (10 µM unless noted) is 12.3% (inactive); in test [2] (10 µM unless noted), 14.1% (inactive); in test [3] (10 µM unless noted) it was 14.4% (inactive); in test [4] (10 µM unless noted), 49.3% (inactive); in [5] (10 µM unless noted), 3.06% (active); in [6] (10 µM unless noted), 18.7% (inactive). Also, the growth in [7] (10 µM unless noted) is 25.3% (inactive); in test [8] (10 µM unless noted) it was 1.01% (active); in test [9], 4.98% (active).
As for `COC(=O)c1nc(=S)[nH]c(C(=O)OC)c1C(=O)c1ccccn1`, the growth is 39.5% (inactive) in test [1] (10 µM unless noted); 17.7% (inactive) in [2] (10 µM unless noted); 30.7% (inactive) in [3] (10 µM unless noted); 33.6% (inactive) in test [4] (10 µM unless noted); 43.2% (inactive) in [5] (10 µM unless noted); 34.3% (inactive) in test [6] (10 µM unless noted). Moreover, the growth was -1.15% (active) in [7] (10 µM unless noted), 15.6% (inactive) in test [8] (10 µM unless noted) and 75.7% (inactive) in test [9].
As to `CN(Cc1cnc2nc(N)nc(N)c2n1)c1ccc(C(=O)NC(CCC(=O)O)C(=O)O)cc1` (stereo not drawn), the growth was 26.7% (inactive) in [1] (10 µM unless noted); 18.7% (inactive) in test [2] (10 µM unless noted); 43.8% (inactive) in [3] (10 µM unless noted); 82.8% (inactive) in test [4] (10 µM unless noted); 46.1% (inactive) in test [5] (10 µM unless noted); 25.5% (inactive) in test [6] (10 µM unless noted). The growth in test [7] (10 µM unless noted) was 20% (inactive); in test [8] (10 µM unless noted) it was 22.2% (inactive); in [9], 53% (inactive).
